Screening data as filed in PubChem BioAssay.
In the library only some 19% were active in any assay of this set; here they are far more common.
HT1080NT lethal – kills 2HG-producing HT-1080-NT fibrosarcoma cells | HT-1080-NT fibrosarcoma viability, CellTiter-Glo ATP luminescence, 48 h | actives 1.6% (n = 360,000) | Potency, µM (top dose mostly 46.1 µM), for inactives: top-dose activity, negative = less viability, actives largely listed as cytotoxic | AID 686970;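 further: NT is the 2HG producing partner of a matched IDH1 knockdown line; 0% = DMSO-treated cells and -100% = media-only wells without cells; nearly all actives have a fitted effect of over 55% in size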
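HT-1080-NT fibrosarcoma cells (2HG-overproducing), 750 cells/well in RPMI with 5% FBS, dosed after 2 h and incubated 48 h at 37C. CellTiter-Glo luminescence normalized to DMSO and no-cell wells; concentration-response curves fitted and classed.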
HT1080 IDH1KD tx – toxicity to HT-1080 IDH1 knockdown cells (counter line); HT-1080 IDH1 knockdown viability, ATP luminescence, 48 h; Potency, µM (highest dose often 46.1 µM), for inactives: at the highest dose activity, negative = toxicity, usual class: cytotoxic; actives 2% (n = 360,000);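 further: 0% = DMSO wells and -100% = cell-free medium wells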
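Luminescent ATP read-out (CellTiter-Glo, 10 min at room temperature) after 48 h compound exposure at 37 °C gave viability of IDH1-knockdown HT-1080 cells. Activity was normalised to DMSO and cell-free wells, then fitted as concentration-response curves.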
KB-V1 MDR tox – kills drug-selected multidrug resistant KB-V1 cells. Potency, µM (top dose mostly 46.1 µM), hits mostly cytotoxic. KB-V1 MDR cells viability, CellTiter-Glo, 72 h. actives 3.4% (n = 400,000); further: nearly all actives have a fitted effect of over 60% in size
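In this primary screen, KB-V1 cells overexpressing P-gp are incubated with library compounds (lowest to highest concentration) for 72 h at 37 degrees C before a luminescent ATP viability read.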
DT40 TDP1 no CPT – qHTS for Inhibitors of human tyrosyl-DNA phosphodiesterase 1 (TDP1): qHTS in cells in absence of CPT; DT40 Tdp1-/- hTDP1 cells, no CPT, ATP luminescence, 48 h; actives 15% (n = 420,000); Potency, µM (series often up to 46.2 µM), without a hit: at the top dose activity change, negative = growth inhibition, hits mostly inhibitors; AID 686978, 2013; further: nearly all actives have a fitted effect of over 55% in size
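DT40 Tdp1-/-;hTDP1 cells, no CPT (DMSO vehicle only), 400 cells/well; compounds pin-transferred; ≥48 hr, 37 °C; CellTiter-Glo 30 min RT dark, luminescence read.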
TDP1 cell CPT – DT40-hTDP1 cell growth loss with CPT | Potency, µM (doses to about 46.2 µM), without a hit: top-dose activity change, negative = growth inhibition, usual class: inhibitors | actives 12% (n = 420,000) | chicken DT40 Tdp1-/-;hTDP1 cells + 20 nM CPT, ATP luminescence, 48 h; further: nearly all actives have a fitted effect of over 55% in size
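Chicken DT40 Tdp1-/- cells stably complemented with human TDP1 were seeded at 400 cells/well in medium containing 20 nM camptothecin, exposed to pin-transferred compounds, and grown at 37 °C for at least 48 hr. Viability was read as ATP luminescence.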
KB-3-1 cytotox – KB-3-1 parental cell cytotoxicity; KB-3-1 viability, CellTiter-Glo ATP luminescence, 72 h; Potency, µM (series often up to 46.1 µM), actives largely listed as cytotoxic; actives 1.4% (n = 400,000); AID 1347075; further: nearly all actives have a fitted effect of over 60% in size
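Luminescent ATP read-out (CellTiter-Glo) measures survival of drug-naive KB-3-1 cells after 72 h compound exposure at 37 °C. Titration series was screened from lowest to highest concentration, with DMSO vehicle plates as background controls.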
* = called active by the depositor; i = inactive; ? = inconclusive; · = not tested or not shown; [ ] = dose if it differs, or a comment. The call rests on the fitted dose curve; in most records, active means well fitted curve in the direction sought with a large enough effect; inconclusive means small, poorly fitted or top-dose-only effect, or another doubt; inactive means no such curve, though single readings can be large; an effect the other way counts as inactive or inconclusive. Unless noted, on the % scale 0 is the no-effect control and ±100 the full control effect; potency means the concentration at half of the fitted maximal effect.

SMILES	HT1080NT lethal	HT1080 IDH1KD tx	KB-V1 MDR tox	DT40 TDP1 no CPT	TDP1 cell CPT	KB-3-1 cytotox
CCNC(=O)CCC(N)C(=O)O (stereo unspecified)	·	·	·	-8%	5%	·
COc1cc2c(c(OC)c1OC)-c1ccc(NC(=O)c3ccc(F)cc3)c(=O)cc1[C@@H](NC(C)=O)CC2	?	?	i	7.3µM*	8.2µM*	?
CCC(C)N(C(=O)CSc1nc(C)nc2ccccc12)C1CCS(=O)(=O)C1 (stereo unspecified)	2%	2%	i	?	1%	i
Oc1ccc(CCc2ccccn2)cc1	5%	4%	i	-13%	?	i
CC1=Nc2cc(C(=O)NC(C)C)ccc2Sc2ccc(C)cc21	·	·	·	4.1µM*	4.6µM*	·
CCN(CC)S(=O)(=O)c1ccc(OC)c(NC(=O)c2cc([N+](=O)[O-])ccc2Cl)c1	-9%	-15%	i	-29%	?	18µM*
CCOC(=O)C1CCCN(Cc2nc(N)nc(Nc3ccccc3)n2)C1 (stereo unspecified)	-6%	-4%	?	18µM*	?	i
CNc1ccc(/C=C/c2ccnc3ccccc23)cc1	·	·	?	16µM*	11µM*	?
COc1ncnc2c1ncn2CCCNC1CCN(Cc2ccccc2)CC1	-7%	-13%	i	?	6%	i
Cc1ccc(-c2noc(C3CCCN(C(=O)c4c(F)cccc4F)C3)n2)cc1 (stereo unspecified)	-3%	-29%	16µM*	21µM*	?	i
CCCCNC(=O)CO/N=C(\C)c1cc2ccccc2o1	5%	5%	16µM*	?	?	i
Cc1ccc(C(=O)Nc2ccc(N3CCN(C(=O)c4ccco4)CC3)cc2)cc1	9%	11%	i	-29%	-1%	i
CCOc1ccc(CCNC(=O)Cn2nnc(-c3ccccc3Cl)n2)cc1OCC	·	·	i	-27%	-24%	i
O=C(Nc1ccccc1)c1cc(C2CCCCN2C(=O)c2cccs2)on1 (stereo unspecified)	0%	-12%	i	18µM*	?	i
C=CCOC(=O)C1=C[C@@H](c2ccc(C(F)(F)F)cc2)[C@H](CCCO)[C@@H](OCC)O1	2%	0%	i	12µM*	23µM*	i
COc1ccc(C(C(=O)NC(C)(C)C)n2c(=O)c(-c3cc4ccccc4[nH]3)nc3ccccc32)cc1 (stereo unspecified)	-25%	?	?	?	?	?
Cc1ccc(-c2cnc(C3CC3)o2)cc1S(=O)(=O)Nc1ccc(F)cc1Cl	·	·	?	26µM*	?	i
CCc1cccc(CC)c1NC(=O)c1ccc(-c2cc(Cl)ccc2Cl)o1	0%	9%	i	?	?	i
Cc1ccc(-n2ncc3c2CC(C)(C)CC3NC(=O)c2ccncc2)cc1 (stereo unspecified)	-1%	-1%	?	?	-20%	i
O=C(Cc1cccc(NC(=O)C2CCN(S(=O)(=O)c3cccc([N+](=O)[O-])c3)CC2)c1)Nc1cccc(C(=O)N2CCOCC2)c1	-7%	-8%	?	-15%	-28%	i
CS(=O)(=O)c1cc([N+](=O)[O-])c(Sc2nc3ccccc3[nH]2)c([N+](=O)[O-])c1	11µM*	10µM*	i	4.6µM*	2.9µM*	i
C=CCn1c(Oc2cc(C)ccc2C)nc2c1c(=O)n(C)c(=O)n2C	?	1%	?	16µM*	15µM*	i
COc1ccc(NS(=O)(=O)c2cc(C)ccc2C)cc1	-25%	?	i	16µM*	21µM*	7.3µM*
CSc1nc(=S)cc(C)[nH]1	?	24%	i	?	18µM*	i
CCN(CC(=O)Nc1c(F)cccc1F)C(=O)/C=C/c1ccc2c(c1)OCO2	-8%	-5%	i	1%	-47%	i
SMILES	HT1080NT lethal	HT1080 IDH1KD tx	KB-V1 MDR tox	DT40 TDP1 no CPT	TDP1 cell CPT	KB-3-1 cytotox
COc1cc2c(Cc3c4c5c(cc(OC)c(OC)c5c5c(OC)c(OC)ccc35)CCN4C)c3c4c(cc(OC)c(OC)c4c2cc1OC)CCN3C	·	·	·	-21%	-12%	·
COc1ccc(-n2nc(C)c3c(=O)c4c([nH]c32)CCCC4)cc1	0%	3%	i	-16%	?	i
NC[C@@H]1O[C@H](c2ccccc2)Cc2c1ccc(O)c2O	·	·	·	9.4µM*	6.7µM*	·
O=S(=O)(c1ccc(Cl)cc1)N1CCN(Cc2ccc(O)c3ncccc23)CC1	?	?	?	5.8µM*	6.5µM*	i
CCSc1nc2cc(OC)c(OC)cc2c(=O)n1CCc1ccccc1	8%	5%	i	21µM*	16µM*	i
CCCn1nnc(NC(=S)NC(=O)/C=C/c2ccc(Cl)cc2)n1	-12%	-1%	i	-6%	-7%	i
Nc1nc(=O)n(C2CCC(CO)O2)cc1F (stereo unspecified)	0%	-7%	i	?	?	·
CCOC(=O)C1(C)CCCCCN1C(=O)/C=C/c1ccccc1 (stereo unspecified)	23%	19%	i	16µM*	16µM*	i
CS(=O)(=O)N(CC(=O)N1CCN(c2ccc(F)cc2)CC1)c1cccc(Cl)c1	-19%	-15%	9.2µM*	?	-1%	i
O=c1c2oc3ccccc3c2n(Cc2cccc(F)c2)c(=O)n1Cc1ccc2c(c1)OCO2	·	·	·	?	-29%	·
CC(=O)Nc1ccc(S(=O)(=O)N2CCN(CC(O)COc3ccc4ccccc4c3)CC2)cc1 (stereo unspecified)	0.71µM*	?	?	?	?	i
Cc1ccc(S(=O)(=O)N2CCC(C(=O)NCCCN3CCCC3=O)CC2)cc1C	8%	8%	i	0%	-1%	i
CCN(CC)S(=O)(=O)c1ccc(N2CCOCC2)c(NC(=O)COc2ccccc2C)c1	-7%	-9%	i	18µM*	21µM*	i
CCOC(=O)c1cc([N+](=O)[O-])c([N+](=O)[O-])cc1NC(C)=O	7.3µM*	?	i	0.92µM*	?	?
O=C(Nc1nccs1)c1ccc2sc([C@H]3C[C@H](O)[C@@H](CO)O3)nc2c1	15%	6%	i	?	-28%	i
CN(C)c1ccc(C2NC(=O)c3ccccc3N2)cc1 (stereo unspecified)	-22%	-23%	13µM*	-15%	-49%	?
